Among the data in PubChem BioAssay are composite z-score values, retold here.

The target of this assay is Dickkopf-related protein 1 (Homo sapiens) (UniProt O94907). Nature of the assay: small molecules binding DKK1 protein – biochemical, small-molecule microarray, 635 nm fluorescence scan, primary screen (AID 1106).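 Further: score merges emission near 667 nm with signal to noise over three replicate slides.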 As to conditions: higher = more signal.
Chain of Dickkopf-related protein 1 (Homo sapiens) (O94907 whole entry, looked up): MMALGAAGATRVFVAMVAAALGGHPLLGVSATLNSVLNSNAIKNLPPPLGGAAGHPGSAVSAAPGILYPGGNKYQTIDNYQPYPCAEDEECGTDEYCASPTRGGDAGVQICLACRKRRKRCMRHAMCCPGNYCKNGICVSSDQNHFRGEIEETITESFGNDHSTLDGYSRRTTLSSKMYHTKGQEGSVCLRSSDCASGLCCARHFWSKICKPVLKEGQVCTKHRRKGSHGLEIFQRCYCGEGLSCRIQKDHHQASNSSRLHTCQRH
As to `O=C1CCCC=C1C(O)C1CCCCC1` (stereo not given), the composite z-score worked out at 0.165.

For `CO[C@H]1COC(=O)CC=C[C@H](C)[C@H](OC)COC(=O)[C@@H](C)NC(=O)CC=C[C@@H]1C`, the composite z-score came out at 1.56.

Take `COC(=O)CC=C[C@@H](C)[C@@H](C=NOC[C@@H](C)[C@H](OCc1ccccc1)C(C)C)OC`: the composite z-score came out at 0.426.

With `CC(C)CON=C1C[C@@H](O)[C@@H](O)[C@@H]2[C@@H]3C(=O)N(C(C)(C)C)C(=O)[C@@H]3CC[C@@H]12`, the composite z-score was determined as 1.95.

For `CC1(C)O[C@H]2OC([C@H](O)CON3C(=O)c4ccccc4C3=O)[C@H](O)[C@H]2O1` (stereo not given in full), the composite z-score is 0.46.

`CCOC(=O)CCN1C(=O)[C@H]2[C@H]3[C@H](O)[C@H](O)CC(=NNC(=O)OCC)[C@H]3CC[C@H]2C1=O` gave a composite z-score of 0.913.

`CCN(CC)CC(O)CN1CCCCc2nc(C)c(C)cc21` (stereo not given) showed a composite z-score of 0.701.

As to `CC(C)=NO[C@@H](C)c1cn([C@H](CO)Cc2ccccc2)nn1`, the composite z-score was determined as 0.27.

With `O=C(NN=C1C[C@@H](O)[C@@H](O)[C@@H]2[C@@H]3C(=O)N(Cc4ccccc4)C(=O)[C@@H]3CC[C@H]12)OCc1ccccc1`, the composite z-score turned out to be 0.698.

As for `CCOC(=O)CCN1C(=O)[C@H]2[C@H]3[C@H](O)[C@H](O)CC(=NOCC=C(C)CCC=C(C)C)[C@H]3CC[C@H]2C1=O`, the composite z-score is -0.185.

In turn, `CC(=O)OC[C@H]1O[C@@H](ON=C2[C@H]3CCn4c(=O)n(-c5ccccc5)c(=O)n4[C@H]3[C@H](O)[C@@H]3O[C@H]23)[C@H](OC(C)=O)[C@@H](OC(C)=O)[C@@H]1OC(C)=O` had a composite z-score of 0.731.

For `O=C1CCCC=C1C(O)COCc1ccccc1` (stereo not given), the composite z-score was -0.126.

The compound `C[C@H]1CC[C@@H](C(=O)O)N[C@@H]1c1cccc(N2CCCC2=O)c1` gave a composite z-score of 0.153.

Regarding `COC(=O)[C@H](C)NC(=O)CCC1CC(OC(=O)NCc2ccc3c(c2)OCO3)CC2(CCCC(COC(=O)NCCCN3CCCC3=O)O2)O1` (stereo not given in full), the composite z-score is 1.41.

The compound `CC(C)(C)N1C(=O)[C@H]2[C@@H]3C(=CC[C@H]2C1=O)C(=O)[C@H]1O[C@H]1[C@H]3O` returned a composite z-score of 0.512.

As for `CCOC(=O)NN=C1C[C@@H](O)[C@@H](O)[C@@H]2[C@@H]3C(=O)N(C[C@@H]4CCCO4)C(=O)[C@@H]3CC[C@H]12`, the composite z-score came out at 0.504.

Compound `CC(C)=CCCC(C)=CCON=C1C[C@@H](O)[C@@H](O)[C@@H]2[C@@H]3C(=O)N(Cc4ccc5c(c4)OCO5)C(=O)[C@@H]3CC[C@H]12` came in with a composite z-score of 0.35.

`CC(=O)OC[C@H]1O[C@H](CC=NOC(C)CN2CCCCc3nc(C)c(C)cc32)C=C[C@@H]1OC(C)=O` (stereo not given in full) showed a composite z-score of 1.68.

As for `CCOC(=O)[C@H](Cc1ccccc1)NC(=O)CCC1CC(OC(=O)NCCc2ccc(F)cc2)CC2(CCCC(COC(=O)NCc3cccc(C(F)(F)F)c3)O2)O1` (stereo not given in full), the composite z-score came to 0.484.

Turning to `O=C1C=C[C@@H](O)[C@@H]2[C@@H]3C(=O)N(Cc4ccc5c(c4)OCO5)C(=O)[C@@H]3CC[C@@H]12`, the composite z-score stood at 0.615.

Compound `O=C1CCCC=C1C(O)c1ccc([N+](=O)[O-])cc1` (stereo not given) displayed a composite z-score of 0.133.

Compound `COC(=O)CC=C[C@@H](C)[C@@H](C=NOC(C)CN1CCCCc2nc(C)c(C)cc21)NS(=O)(=O)c1ccc(C)cc1` (stereo not given in full) gave a composite z-score of 0.846.

The compound `CC(CCC(=O)OC[C@H]1O[C@H](C#Cc2ccccc2)C=C[C@@H]1Oc1ccc(C)cc1)=NOC(C)CN1CCCc2nc(C)c(C)cc21` (stereo not given in full) displayed a composite z-score of 0.397.

In turn, `CCN1C(=O)[C@H]2[C@H]3[C@H](O)[C@H](O)CC(=NO[C@H](C)c4cn([C@@H]5COC[C@H]5O)nn4)[C@@H]3CC[C@H]2C1=O` showed a composite z-score of 0.451.

For `COc1ccc(-c2cnnc(CCCn3ccnc3-c3ccccc3)n2)cc1`, the composite z-score came to 1.02.
